SW480 rereplic: induces DNA re-replication in SW480 colon adenocarcinoma cells; SW480 DNA re-replication, Hoechst DNA content imaging, 48 h; Potency, µM (titrated, usually from 46.1 µM), for the others: top-dose re-replication activation, most hits filed as activators; actives 1.8% (n = 340,000); AID 624297; also: % of control where 0% means no effect; nearly all actives have a fitted effect of over 55% in size
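Image-based read-out: total Hoechst fluorescence of nuclei (405 nm excitation, 500-530 nm emission), with hits raising the fraction of high-intensity nuclei. SW480 colon cells incubated 48 hr with compounds at 37 C.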
MCF10A rerep: induces DNA re-replication in MCF 10a normal breast cells | MCF 10A DNA re-replication, Hoechst nuclear intensity, 48 h | Potency, µM (highest dose often 46.1 µM), inactives show at the highest dose activity, positive = re-replication, actives largely listed as activators | actives 2.9% (n = 350,000) | AID 624296; also: % of control where 0% means no effect; nearly all actives have a fitted effect of over 50% in size
KB-3-1 tox: KB-3-1 parental cell cytotoxicity; KB-3-1 viability, CellTiter-Glo ATP luminescence, 72 h; Potency, µM (titrated, usually from 46.1 µM), most hits filed as cytotoxic; actives 1.4% (n = 400,000); AID 1347075; also: % is scaled to controls: 0 for no effect and ±100 for the full control effect; nearly all actives have a fitted effect of over 60% in size
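Screening of KB-3-1 cells (DMEM, 10% FBS, phenol-red free) ran from lowest to highest compound concentration; after 72 h at 37 °C viability was read luminescently and curves fitted.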
TSG101-PTAP inh: blocks PTAP/TSG101 interaction to inhibit HIV-1 budding; Potency, µM (titrated, usually from 115 µM), without a hit: at the highest dose activity change, negative = inhibition, usual class: inhibitors; 340,000 tested, under 10 active; AID 493005; Fluorescence polarization, FITC-PTAP peptide / Tsg101 binding; Q99816; active = well fitted inhibition curve with a large enough effect in the main read-out, with a control signal flat, not every such curve was filed as active; inconclusive = small, poorly fitted or top-dose-only effect, or effect the other way, or a change in a side signal; inactive = no such curve, though single readings can be large or run the other way; also: % of control where 0% means no effect
Target sequence (Q99816 whole entry, looked up): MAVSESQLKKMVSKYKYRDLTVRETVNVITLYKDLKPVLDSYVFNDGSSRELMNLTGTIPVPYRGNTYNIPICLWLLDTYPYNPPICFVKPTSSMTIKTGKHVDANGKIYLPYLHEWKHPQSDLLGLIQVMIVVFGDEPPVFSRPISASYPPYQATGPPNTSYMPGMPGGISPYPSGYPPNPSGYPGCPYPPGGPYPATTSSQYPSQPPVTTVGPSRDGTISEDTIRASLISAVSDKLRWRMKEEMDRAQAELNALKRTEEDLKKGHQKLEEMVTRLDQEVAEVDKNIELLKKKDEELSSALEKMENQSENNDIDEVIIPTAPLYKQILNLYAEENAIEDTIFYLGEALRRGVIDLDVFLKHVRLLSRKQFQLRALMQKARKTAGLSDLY
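FP read-out: FITC-PTAP peptide, 50 nM final, binding Tsg101 binding domain, 10 uM final; 20 min, r.t.; 10 mM HEPES pH 7.5, 0.15 M NaCl, 0.01% Tween 20, 3 mM EDTA, 0.1 mM TCEP.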
KB-V1 cytotox: KB-V1 MDR subline cytotoxicity; KB-V1 MDR cells viability, CellTiter-Glo, 72 h; Potency, µM (top dose mostly 46.1 µM), usual class: cytotoxic; actives 3.4% (n = 400,000); AID 1347076; also: % is scaled to controls: 0 for no effect and ±100 for the full control effect; nearly all actives have a fitted effect of over 60% in size
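KB-V1 cells (P-gp-expressing MDR subline of KB-3-1) in phenol-red-free DMEM with 10% FBS were exposed to library compounds over a concentration series for 72 h at 37 degrees C. Viability read by CellTiter-Glo luminescence; concentration-effect curves fitted after normalization.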
PINK1 modulator: modulators of PINK1 expression; PINK1 immunofluorescence, high-content cytometry, 24 h; Potency, µM (top dose mostly 76.6 µM), for inactives: top-dose activation (PINK1 increase), most hits filed as activators; actives 0.2% (n = 410,000); active = well fitted activation curve with a large enough effect; inconclusive = small, poorly fitted or top-dose-only effect; cell line not stated here; also: % of control where 0% means no effect; nearly all actives have a fitted effect of over 65% in size
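A stable cell line was treated with compounds at 5 concentrations for 24 hours, with CCCP as control. PINK1 levels and mitochondrial localization were measured by immunofluorescence with mitochondrial, cell and nuclear markers after fixation, read by laser-scanning cytometry.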
Active calls of the source: *; [ ] = remark or other dose. A selection: hits, their analogues and other compounds. The true share with any hit is near 6.8%. Unless noted, calls follow the shape of the dose curve; as a rule, active = well fitted curve in the direction sought with a large enough effect; inconclusive = small, poorly fitted or top-dose-only effect, or another doubt; inactive = no such curve, though single readings can be large; an effect the other way counts as inactive or inconclusive. Potency is read from the fitted curve at half-maximal effect.

`CC(C)Cc1nnc(NC(=O)CCC(=O)N2CCN(Cc3ccc(F)cc3)CC2)s1` gave SW480 rereplic 20%, MCF10A rerep 0%, KB-3-1 tox inactive, TSG101-PTAP inh -6%, KB-V1 cytotox inactive and PINK1 modulator -1%.
Screening CN(Cc1ccco1)C(=O)c1cc(NC(=O)C2CCC2)c2c(c1)nc(-c1ccncc1)n2C returned PINK1 modulator 0%.
`CC1(C)N=C(N)N=C(N)N1c1ccc(Oc2ccc(Cl)cc2)c(Cl)c1` gave SW480 rereplic 0%, MCF10A rerep 74%, KB-3-1 tox 0.73µM*, TSG101-PTAP inh -11%, KB-V1 cytotox inactive and PINK1 modulator 2%.
`COc1cccc(/C=N/NC(=S)NC2CC3CC2C2C=CCC32)c1O` (centres undefined) gave SW480 rereplic 14%, MCF10A rerep inconclusive, KB-3-1 tox inactive, TSG101-PTAP inh -1%, KB-V1 cytotox inactive and PINK1 modulator 4%.
For C=CCNC(=O)/C(C#N)=C/c1ccccc1OCc1ccc(C(=O)OC)cc1 the results were SW480 rereplic 24%, MCF10A rerep 4.6µM*, KB-3-1 tox inactive, TSG101-PTAP inh -2%, KB-V1 cytotox inconclusive and PINK1 modulator 1%.
Screening COc1cc(C(=O)N2CC(=O)Nc3ccc(C)cc3C2c2ccc(F)cc2)cc(OC)c1OC (centres undefined) returned KB-3-1 tox inactive, KB-V1 cytotox inactive and PINK1 modulator -2%.
Cc1ccc(N(CC(=O)NCCc2ccc(F)cc2)S(=O)(=O)c2ccc(Cl)c([N+](=O)[O-])c2)c(C)c1 was read as SW480 rereplic inconclusive, MCF10A rerep inconclusive, KB-3-1 tox inconclusive, TSG101-PTAP inh -7%, KB-V1 cytotox inactive and PINK1 modulator -2%.
For Nc1nonc1-n1nnc(C(=O)N/N=C/c2cc(Br)ccc2O)c1CNc1ccccc1 the results were SW480 rereplic inconclusive, MCF10A rerep 7.3µM*, KB-3-1 tox inconclusive, TSG101-PTAP inh 1%, KB-V1 cytotox inactive and PINK1 modulator 2%.
Screening CCCCCc1ccc(OCCC[n+]2ccccc2)c(CCCCC)c1 returned SW480 rereplic 2%, MCF10A rerep inconclusive, KB-3-1 tox 12µM*, TSG101-PTAP inh -3%, KB-V1 cytotox inactive and PINK1 modulator -4%.
`Cc1nn(-c2nc(-c3ccc(F)cc3)cc(C(F)(F)F)n2)c(C)c1Br` gave KB-3-1 tox inactive, KB-V1 cytotox inactive and PINK1 modulator 1%.
For Cc1[nH]nc2ncc(C(=O)c3cc(F)ccc3O)cc12 the results were SW480 rereplic inconclusive, MCF10A rerep 3%, KB-3-1 tox inconclusive, TSG101-PTAP inh -4%, KB-V1 cytotox 8.2µM* and PINK1 modulator -2%.
O=C(NCCc1nc(-c2ccc(F)cc2)no1)c1ccc(F)cc1 was read as SW480 rereplic -106%, MCF10A rerep 0%, KB-3-1 tox inactive, TSG101-PTAP inh -6%, KB-V1 cytotox inactive and PINK1 modulator 2%.
Cc1nn(Cc2cccc(C(=O)NC34CC5CC(CC(C5)C3)C4)c2)c(C)c1Br was read as SW480 rereplic 7%, MCF10A rerep 9.2µM*, KB-3-1 tox inactive, TSG101-PTAP inh -5%, KB-V1 cytotox inconclusive and PINK1 modulator 0%.
For COc1ccc(OC)c(NC(=O)CCc2c(C)nn(-c3ccc(N4CCCC4)nn3)c2C)c1 the results were PINK1 modulator 0%.
`COc1ccc2c(c1)[nH]c1c(=O)n(Cc3ccccn3)cnc12` gave SW480 rereplic -8%, MCF10A rerep 1%, KB-3-1 tox inactive, TSG101-PTAP inh -1%, KB-V1 cytotox inactive and PINK1 modulator 10%.
`CCOC(=O)c1c(NC(NC(C)=O)C(Cl)(Cl)Cl)sc2c1CCCC2` (centres undefined) gave SW480 rereplic 8%, MCF10A rerep 21µM*, KB-3-1 tox inconclusive, TSG101-PTAP inh -4%, KB-V1 cytotox inactive and PINK1 modulator 24%.
`O=C(CCCCCn1c(=S)[nH]c2ccc(N3CCOCC3)cc2c1=O)NCc1ccc(Cl)cc1` gave SW480 rereplic inconclusive, MCF10A rerep 6.5µM*, KB-3-1 tox inconclusive, TSG101-PTAP inh 1%, KB-V1 cytotox inactive and PINK1 modulator 10%.
Screening CCOC(=O)COc1ccc(/C=C(\C#N)c2nc3ccc(C)cc3[nH]2)cc1OC returned KB-3-1 tox 18µM*, KB-V1 cytotox inconclusive and PINK1 modulator -1%.
For CCCn1c(=N)c(C(=O)NCc2cccnc2)cc2c(=O)n3cc(C)ccc3nc21 the results were KB-3-1 tox inactive, KB-V1 cytotox inconclusive and PINK1 modulator 6%.
Screening C=CCN1C(=O)/C(=C/c2ccc(O)c(OC)c2)S/C1=N/c1nccs1 returned SW480 rereplic inconclusive, MCF10A rerep 18µM*, KB-3-1 tox inactive, TSG101-PTAP inh 16%, KB-V1 cytotox 15µM* and PINK1 modulator -3%.
`N#Cc1ccccc1NC(=O)C1SC(=Nc2ccccc2)C(C(=O)Nc2ccc(Cl)cc2)=C1N` (centres undefined) gave SW480 rereplic 2%, MCF10A rerep inconclusive, KB-3-1 tox 5.2µM*, TSG101-PTAP inh -2%, KB-V1 cytotox 6.5µM* and PINK1 modulator inconclusive.
`C#CC[N+](C)(C)CCCCCCCCC` gave SW480 rereplic inconclusive, MCF10A rerep 9.2µM*, KB-3-1 tox 5.8µM*, TSG101-PTAP inh 2%, KB-V1 cytotox inactive and PINK1 modulator 5%.
For O=C(c1ccc2c(c1)OCO2)N1CCOc2ccc(CN3CCC(Oc4cccnc4)CC3)cc2C1 the results were PINK1 modulator -1%.
For CCCNC(=O)NNC(=O)c1cc(-c2ccc3c(c2)OCO3)nc2ccccc12 the results were SW480 rereplic inconclusive, MCF10A rerep -4%, KB-3-1 tox inactive, TSG101-PTAP inh -5%, KB-V1 cytotox inactive and PINK1 modulator 0%.
`COc1ccc(C)cc1-n1nnnc1SCc1cc(=O)n2cc(C)ccc2n1` gave SW480 rereplic 8%, MCF10A rerep inconclusive, KB-3-1 tox inconclusive, TSG101-PTAP inh 2%, KB-V1 cytotox 7.3µM* and PINK1 modulator -1%.
CCOC(=O)C1CCN(C(c2cc3c(C)ccc(C)c3[nH]c2=O)c2nnnn2C2CCCCC2)CC1 (centres undefined) was read as SW480 rereplic 18%, MCF10A rerep 19%, KB-3-1 tox inactive, TSG101-PTAP inh -6%, KB-V1 cytotox inconclusive and PINK1 modulator 11%[38.3 µM].
`CC(=O)Nc1ccc(NC(=O)c2cc(C)nn2-c2ccccc2)cc1` gave SW480 rereplic -6%, MCF10A rerep 0%, KB-3-1 tox inactive, TSG101-PTAP inh -4%, KB-V1 cytotox inactive and PINK1 modulator 23%[38.3 µM].

Screens (PubChem)
